Among the data in PubChem BioAssay (NCI) are growth values, retold here.

The panel holds about 83,000 compounds, 20% with a hit somewhere; the sample as a whole holds those more often.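 Single-concentration screen, 48 h exposure, 96-well plates. Endpoint: percent growth. Below 10 = active.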 A number with no mark means an inactive call. Active and inactive are the calls of the source.

Some test systems named below: EKVX NSCLC; SN12C renal; UO-31 renal; TK-10 renal; ACHN renal; CAKI-1 renal; A498 renal; CCRF-CEM leukemia; MOLT-4 leukemia; SR leukemia.
Assay in all cases: NCI-60 one-dose screen, 48 h (100 = growth as untreated, 0 = no growth, -100 = all killed)
What all share (details): 10 µM unless noted

Regarding `COc1ccc2c(c1)C(=O)c1c-2c(=O)n(CCCCCCC(=O)NO)c2ccccc12`, the growth in the assay with EKVX NSCLC is 31.3%; in the assay with SN12C renal it was 8.66% (active); in the assay with UO-31 renal, -33.8% (active); in the assay with TK-10 renal, -9.14% (active); in the assay with ACHN renal, -57.8% (active); with CAKI-1 renal it was -55.4% (active). Besides, the growth was -67.8% (active) with A498 renal, -7.49% (active) with CCRF-CEM leukemia and 4.43% (active) with MOLT-4 leukemia.
On to `N=C(N)/N=C(\CCc1nc2ccccc2[nH]1)c1nc2ccccc2[nH]1`, for which the growth in the assay with EKVX NSCLC is 92.7%; in the assay with SN12C renal it was 85.6%; in the assay on UO-31 renal, 67.6%; in the assay with TK-10 renal, 105%; with ACHN renal it was 92.3%; in the assay with CAKI-1 renal, 93.6%. Also, the growth is 111% with A498 renal, 99.5% in the assay on CCRF-CEM leukemia and 107% with MOLT-4 leukemia.
As to `Fc1ccc([C@@H]2CCNC[C@H]2COc2ccc3c(c2)OCO3)cc1`, the growth is 77.3% with EKVX NSCLC; 58.6% in the assay with SN12C renal; 40.4% with UO-31 renal; 58.4% with TK-10 renal; 67% in the assay with ACHN renal; 67% with CAKI-1 renal. Also, the growth in the assay with A498 renal is 86.1%; in the assay with CCRF-CEM leukemia, 60.6%; with MOLT-4 leukemia, 68.3%.
With `CCC[C@H](N[C@@H](C)C(=O)N1[C@H](C(=O)O)C[C@@H]2CCCC[C@@H]21)C(=O)OCC`, the growth was 111% in the assay with EKVX NSCLC; 101% in the assay with SN12C renal; 77.4% in the assay with UO-31 renal; 113% with TK-10 renal; 90.8% in the assay on ACHN renal; 102% in the assay with CAKI-1 renal. In addition, the growth in the assay with A498 renal is 98.9%; with CCRF-CEM leukemia it was 105%; in the assay on MOLT-4 leukemia, 115%.
On to `Nc1c2ccccc2nc2ccccc12` (tested in a mixture with another compound), for which the growth with EKVX NSCLC is 22.6%; in the assay with SN12C renal, 20.1%; in the assay with UO-31 renal, 14.9%; in the assay with TK-10 renal, 15.5%; in the assay on ACHN renal it was 8.26% (active); with CAKI-1 renal it was 20.2%. Further, the growth in the assay on A498 renal was 0.179% (active); with CCRF-CEM leukemia, 26.2%; in the assay on MOLT-4 leukemia, 15.4%.
On to `CCCc1nn(C)c2c(=O)[nH]c(-c3cc(S(=O)(=O)N4CCN(C)CC4)ccc3OCC)nc12`, for which the growth is 95.1% with EKVX NSCLC; 102% in the assay on SN12C renal; 78.7% in the assay on UO-31 renal; 113% in the assay on TK-10 renal; 92.8% in the assay with ACHN renal; 80.2% in the assay on CAKI-1 renal. Also, the results for the growth with A498 renal, with CCRF-CEM leukemia and in the assay with MOLT-4 leukemia were 103%, 108% and 94.8%, respectively.
`O=C1OCC/C1=C\OCCCO/C=C1\CCOC1=O`: the growth with EKVX NSCLC was 101%; in the assay with SN12C renal, 99.3%; with UO-31 renal it was 90.7%; with TK-10 renal it was 110%; with ACHN renal, 103%; with CAKI-1 renal, 106%. In addition, the values for the growth in the assay with A498 renal, in the assay with CCRF-CEM leukemia and in the assay with MOLT-4 leukemia were 119%, 107% and 111%, respectively.
On to `CCOc1cc(C(C)(C)C)ccc1C1=N[C@H](c2ccc(Cl)cc2)[C@H](c2ccc(Cl)cc2)N1C(=O)N1CCN(CC#Cc2cccc3c2CN([C@@H]2CCC(=O)NC2=O)C3=O)CC1`, for which the growth in the assay on EKVX NSCLC is 48.4%; in the assay with SN12C renal, 24.4%; in the assay on UO-31 renal, 5.26% (active); with TK-10 renal, 49%; in the assay on ACHN renal, 23.6%; in the assay with CAKI-1 renal, 7.99% (active). Further, the growth is 14.1% with A498 renal, -4.36% (active) in the assay on CCRF-CEM leukemia, -13.3% (active) in the assay with MOLT-4 leukemia and 9.99% (active) with SR leukemia.
For the compound `COc1ccc(-c2nc3sccn3c2-c2ccnc(S(C)(=O)=O)n2)cc1`, the growth is 79.7% with EKVX NSCLC; 93.4% with SN12C renal; -82% (active) with UO-31 renal; 117% in the assay on TK-10 renal; 74.2% in the assay with ACHN renal; -69% (active) in the assay with CAKI-1 renal. Further, the growth in the assay on A498 renal was 120%; in the assay on CCRF-CEM leukemia, 77.8%; with MOLT-4 leukemia, 87.2%; with SR leukemia it was 40.5%.
Regarding `N=c1ccn2c(n1)O[C@@H]1[C@@H](O)[C@H](CO)O[C@@H]12`, the growth in the assay on EKVX NSCLC was 98.8%; with SN12C renal it was 54.3%; in the assay with UO-31 renal, 15.5%; with TK-10 renal, 67.2%; in the assay with ACHN renal it was 11.8%; in the assay with CAKI-1 renal it was 55.3%. The growth is 99.3% in the assay with A498 renal, 31.5% with CCRF-CEM leukemia and 28.2% in the assay with MOLT-4 leukemia.
Consider `Cc1cc([N+](=O)[O-])c(C)cc1C(=O)O`, for which the growth in the assay with EKVX NSCLC was 112%; in the assay with SN12C renal, 105%; in the assay on UO-31 renal it was 85.4%; with TK-10 renal it was 105%; in the assay on ACHN renal, 99.8%; with CAKI-1 renal it was 97.4%. Besides, the growth in the assay on A498 renal is 96.6%; in the assay on CCRF-CEM leukemia, 104%; in the assay with MOLT-4 leukemia, 112%.
As to `S=C(Nc1ccc(C2=NCCN2)cc1)Nc1ccc(C2=NCCN2)cc1`, the growth in the assay on EKVX NSCLC was 91.9%; with SN12C renal, 98.9%; with UO-31 renal, 83.4%; in the assay with TK-10 renal, 100%; in the assay on ACHN renal it was 99.2%; in the assay on CAKI-1 renal, 93.9%. The growth in the assay on A498 renal was 101%; with CCRF-CEM leukemia it was 104%; in the assay with MOLT-4 leukemia, 93.6%.
In the case of `O=C1NC(=O)/C(=C\c2ccccc2)C2=C1CCCC2`, the growth in the assay on EKVX NSCLC is 95%; with SN12C renal it was -64.7% (active); in the assay on UO-31 renal it was -46.7% (active); with TK-10 renal it was 0.712% (active); in the assay on ACHN renal it was 15.7%; in the assay on CAKI-1 renal it was 7.29% (active). The growth with A498 renal was 101%; in the assay with CCRF-CEM leukemia, 35.8%; in the assay on MOLT-4 leukemia, 38.1%.
For `CCOC(=O)/C=C(/C)Sc1cc(O)c2ccccc2c1O`, the growth in the assay with EKVX NSCLC is 44.8%; in the assay on SN12C renal it was -68.3% (active); in the assay with UO-31 renal it was -5.64% (active); with TK-10 renal, 105%; in the assay on ACHN renal, 25.2%; in the assay on CAKI-1 renal it was 46.1%. In addition, the values for the growth in the assay on A498 renal, in the assay with CCRF-CEM leukemia and in the assay with MOLT-4 leukemia were 124%, 38.4% and 33%, respectively.
